From PubChem BioAssay (Tox21)
Results filed as inconclusive are left out. A call without a number means that no potency is given here. Unmarked numbers belong to inactive results. Active and inactive are the calls of the source. The call rests on the fitted dose curve.

biological target: Muscarinic acetylcholine receptor M1 (Homo sapiens) (UniProt P11229); test: Cholinergic receptor muscarinic 1 (CHRM1) small molecule antagonists, cell-based qHTS assay (AID 1963588); settings: CHRM1-CHO antagonist mode, calcium flux fluorescence; series mostly up to 61.5 µM; further: nearly all actives have a fitted effect of over 40% in size
Sequence (P11229 whole entry, looked up): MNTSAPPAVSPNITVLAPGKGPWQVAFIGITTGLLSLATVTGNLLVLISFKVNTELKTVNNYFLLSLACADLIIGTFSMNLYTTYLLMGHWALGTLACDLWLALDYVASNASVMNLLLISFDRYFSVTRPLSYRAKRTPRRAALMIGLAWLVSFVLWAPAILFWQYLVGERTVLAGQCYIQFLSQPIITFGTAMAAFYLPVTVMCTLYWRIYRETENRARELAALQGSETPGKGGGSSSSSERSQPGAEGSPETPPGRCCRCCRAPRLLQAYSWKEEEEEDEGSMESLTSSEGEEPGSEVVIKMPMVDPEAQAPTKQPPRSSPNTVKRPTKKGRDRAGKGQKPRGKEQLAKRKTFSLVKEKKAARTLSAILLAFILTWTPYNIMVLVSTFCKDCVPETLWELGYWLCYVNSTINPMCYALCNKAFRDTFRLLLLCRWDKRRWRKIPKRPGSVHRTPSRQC
From the text: National Center for Advancing Translational Sciences [NCATS]
Division of Preclinical Innovation [DPI]
U.S. Environmental Protection Agency [EPA]
National Institutes of Environmental Health Sciences [NIEHS]
National Toxicology Program [NTP]
U.S. Food and Drug Administration [FDA]
The CHRM1 is a muscarinic receptor. This receptor plays a crucial role in learning and memory processes and has long been identified as a promising therapeutic target for the improvement of cognitive decline in Alzheimer's disease (AD). The CHRM1-CHO cell line stably expressing human muscarinic acetylcholine receptor M1 (CHRM1) can be used for screening agonists and antagonists of interactions between CHRM1 and its ligands. The CHRM1-CHO Calcium Flux Assay is a homogeneous fluorescence-based assay for detecting the intracellular calcium level using FDSS kinetic plate reader system.
Tox21 Assay Protocol Summary:
CHRM1-CHO cells were dispensed at 1000 cells/3uL/well in 1536-well black-clear bottom plates using a Multidrop Dispenser. After the assay plates were incubated at a 37 C/5% CO2 incubator for 18 h, 3 uL of Dye Loading Buffer was transferred to the assay plate by a Flying Reagent Dispenser. The assay plates were incubated at 37 C for 1h. For antagonist mode, 23 nL of compounds dissolved in DMSO, positive controls or DMSO only was transferred to the assay plate by a pin tool. After 5 min incubation at room temperature, 1.5 uL of acetylcholine at 50nM was added to each well. The fluorescence intensity in the plates was measured using FDSS 7000EX kinetic plate reader for 3 min at 1 sec intervals. Each test compound was measured at 15 concentrations in three independent runs.
Potency means the concentration at half of the fitted maximal effect.

**Q.** For `CCN(C(=O)N(CC)c1ccccc1)c1ccccc1`, which Potency is on record?
**A.** inactive

**Q.** How did the Potency turn out when `OC/C=C/c1ccccc1` was run?
**A.** inactive

**Q.** Which Potency does the source give for `CNc1ccc([N+](=O)[O-])cc1` here?
**A.** inactive

**Q.** How did the Potency turn out when `CCCCC(CC)CNC(=O)CC(C)OC(=O)CCC(=O)O` (stereo not given) was run?
**A.** inactive

**Q.** Which Potency does the source give for `C=C(C)CS(=O)(=O)O` here?
**A.** inactive

**Q.** How did the Potency turn out when `Cc1cc(O)c(Cl)c(C)c1Cl` was run?
**A.** inactive

**Q.** How did the Potency turn out when `CO[Si](C)(OC)OC` was run?
**A.** inactive

**Q.** Which Potency does the source give for `O=S(=O)(c1ccc(OCc2ccccc2)cc1)c1ccccc1O` here?
**A.** inactive

**Q.** For `Cc1ccc(N)cc1S(=O)(=O)O`, which Potency is on record?
**A.** inactive

**Q.** For `O=C(CCCCCCC(=O)Nc1ccccc1)NO`, which Potency is on record?
**A.** inactive

**Q.** `Cc1cc(CCN2CCN(c3nsc4ccccc34)CC2)cc2c1NC(=O)CC2(C)C` was tested. Which Potency did it give?
**A.** 16.8 µM (active)

**Q.** Which Potency does the source give for `O=C(c1ccccc1)C1CCC1` here?
**A.** inactive

**Q.** Which Potency does the source give for `Cc1cccc(NC(=S)N(C)C)c1` here?
**A.** inactive

**Q.** For `CCCOC(OCCC)OCCC`, which Potency is on record?
**A.** inactive

**Q.** How did the Potency turn out when `CSc1ccc2c(c1)C(N1CCN(C)CC1)Cc1ccccc1S2` (stereo not given) was run?
**A.** 0.729 µM (active)

**Q.** For `O=C(Nc1ccccc1)c1cc(Cl)ccc1O`, which Potency is on record?
**A.** inactive

**Q.** With `CCCC(C)CC` (stereo not given) as the compound, how does the Potency read?
**A.** inactive

**Q.** `CC(=O)NC1(c2cccc(F)c2)CCN(CC[C@@]2(c3ccc(Cl)c(Cl)c3)CN(c3ccccc3)C(=O)CO2)CC1` was tested. Which Potency did it give?
**A.** inactive

**Q.** For `Nc1ccc2cc(S(=O)(=O)O)cc(O)c2c1N=Nc1ccccc1C(F)(F)F`, which Potency is on record?
**A.** inactive

**Q.** Which Potency does the source give for `CN(C)[C@@H]1C(=O)C(C(N)=O)=C(O)[C@@]2(O)C(=O)C3=C(O)c4c(O)cccc4C[C@H]3C[C@@H]12` here?
**A.** inactive

**Q.** With `CCCCCCCCCCCCCCC` as the compound, how does the Potency read?
**A.** inactive

**Q.** `COc1cc(NS(=O)(=O)c2ccc(N)cc2)nc(C)n1` was tested. Which Potency did it give?
**A.** inactive

**Q.** Which activity, negative = inhibition does the source give for `CCCCCCCCCCCCCCCCCCCl` here?
**A.** 10% [at 5.58 µM]

**Q.** With `C=C(C)C(=O)OCCOCCOC(=O)C(=C)C` as the compound, how does the Potency read?
**A.** inactive

**Q.** For `COc1ccc(C(=O)/C(Br)=C\C(=O)O)cc1`, which Potency is on record?
**A.** inactive

**Q.** With `CCOC(C)OCC` as the compound, how does the Potency read?
**A.** inactive

**Q.** `CCCNCCC` was tested. Which Potency did it give?
**A.** inactive

**Q.** Which Potency does the source give for `C=C1C(=C/C=C2\CCC[C@]3(C)[C@@H]([C@H](C)/C=C/[C@@H](O)C4CC4)CC[C@@H]23)C[C@@H](O)C[C@@H]1O` here?
**A.** inactive

**Q.** Which Potency does the source give for `O=C1OC(=O)c2c(Br)c(Br)c(Br)c(Br)c21` here?
**A.** inactive

**Q.** For `CCCCCC=CCC=CCCCCCCCC(=O)OCC`, which Potency is on record?
**A.** inactive

**Q.** Which Potency does the source give for `COc1ccc(C(=O)c2ccc(C)cc2)c(O)c1` here?
**A.** inactive

**Q.** With `O=C(Cl)c1c(Cl)cccc1Cl` as the compound, how does the Potency read?
**A.** inactive

**Q.** `CCCCCCCCCCCCOCCOS(=O)(=O)O` was tested. Which Potency did it give?
**A.** inactive

**Q.** `CC(=O)OCC1=C(C(=O)O)N2C(=O)[C@@H](NC(=O)CSc3ccncc3)[C@H]2SC1` was tested. Which Potency did it give?
**A.** inactive

**Q.** How did the Potency turn out when `O=C(O)Cc1cc(I)c(Oc2cc(I)c(O)c(I)c2)c(I)c1` was run?
**A.** inactive

**Q.** With `OC[C@H]1O[C@@H](OCCc2ccc(O)cc2)[C@H](O)[C@@H](O)[C@@H]1O` as the compound, how does the Potency read?
**A.** inactive

**Q.** For `CC1=CC(C)C(C=O)C(C)C1` (stereo not given), which Potency is on record?
**A.** inactive

**Q.** Which activity, negative = inhibition does the source give for `O=C(O)c1ccccc1Nc1cc(Cl)ccc1C(=O)O` here?
**A.** 22.2% [at 12.6 µM]

**Q.** `Cc1ccc(S(=O)(=O)NC(=O)NC2CCCCC2)cc1` was tested. Which Potency did it give?
**A.** inactive

**Q.** Which Potency does the source give for `CN1C(C)(C)CC(O)CC1(C)C` here?
**A.** inactive
